# Measurements: PubChem BioAssay
# The source made the active and inactive calls.
# Tests used:
# [1] = small molecules captured by biotinylated probe aFSTL3 – biochemical, small-molecule microarray, fluorescence 635/667, stem cell growth factor project, primary screen (AID 1064); details: higher = more signal;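 also: measures binding of the biotinylated anti-FSTL3 antibody to printed compounds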
# [2] = binders from COS7 lysate, DM2A8 probe, primary screen, torsin A project, cell lysate, small-molecule microarray, fluorescence 635/667 (AID 1065); details: higher = more signal, COS7 lysate expressing mutant human TOR1A
# [3] = small molecules captured by biotinylated probe aFGF2 – biochemical, small-molecule microarray, fluorescence 635/667, stem cell growth factor project, primary screen (AID 1067); details: higher = more signal;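 also: measures binding of biotinylated aFGF2 protein to printed compounds on slides; z-score merges feature fluorescence and signal-to-noise across triplicate slides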
# [4] = small molecules captured by biotinylated probe aFGF10 – biochemical, small-molecule microarray, fluorescence 635/667, stem cell growth factor project, primary screen (AID 1071); details: higher = more signal;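 also: score merges 667 nm spot intensity and signal to noise from triplicate slides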
# [5] = molecular target: Neurogenic locus notch homolog protein 2 (Homo sapiens) (UniProt Q04721); assay: small molecules binding Notch2 protein – biochemical, small-molecule microarray, 635 nm fluorescence, stem cell growth factors, primary screen (AID 1073); details: higher = more signal
# [6] = molecular target: Pro-neuregulin-1, membrane-bound isoform (Homo sapiens) (UniProt Q02297); assay: small molecules binding neuregulin-1 protein – biochemical, small-molecule microarray, fluorescence 635/667, psychiatric disease protein project, primary screen (AID 1075); details: NRG1 binding, 635 nm fluorescence, higher = more signal;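 also: score combines 667 nm spot fluorescence with signal to noise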
# Pro-neuregulin-1, membrane-bound isoform (Homo sapiens), sequence (Q02297 whole entry, looked up, the tested form may be a part, canonical isoform): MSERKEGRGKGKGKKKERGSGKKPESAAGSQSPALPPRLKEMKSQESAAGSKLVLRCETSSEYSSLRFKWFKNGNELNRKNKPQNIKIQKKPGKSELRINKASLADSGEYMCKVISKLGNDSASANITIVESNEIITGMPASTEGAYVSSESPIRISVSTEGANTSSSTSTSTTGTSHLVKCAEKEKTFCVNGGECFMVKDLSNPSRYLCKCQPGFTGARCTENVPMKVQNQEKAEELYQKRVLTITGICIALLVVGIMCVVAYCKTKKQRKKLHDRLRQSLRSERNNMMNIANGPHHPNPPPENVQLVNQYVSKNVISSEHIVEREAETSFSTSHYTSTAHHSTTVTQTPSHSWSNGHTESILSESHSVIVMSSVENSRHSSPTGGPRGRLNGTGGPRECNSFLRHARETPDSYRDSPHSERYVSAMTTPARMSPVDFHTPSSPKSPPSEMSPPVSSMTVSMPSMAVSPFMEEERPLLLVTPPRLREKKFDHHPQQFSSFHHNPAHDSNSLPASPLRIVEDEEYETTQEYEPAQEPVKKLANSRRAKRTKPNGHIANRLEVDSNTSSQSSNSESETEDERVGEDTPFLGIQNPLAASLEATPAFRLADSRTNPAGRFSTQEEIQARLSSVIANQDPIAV
# [7] = tested on: Neuregulin-1 EGF-like domain; assay: small molecules binding NRG1 EGF domain – biochemical, small-molecule microarray, 635 nm fluorescence, primary screen (AID 1081); details: higher = more signal;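 also: binding of the protein to compounds printed on small-molecule microarray slides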
# [8] = FRG1 expression reporter modulators in myotubes – cell-based, C2C12 myotubes, firefly/Renilla luciferase, luminescence, FRG1 inhibition for FSHD, primary screen (AID 1084); details: FRG1 promoter luciferase, higher = more signal, called active from +8 up or from −8 down
# [9] = small molecules captured by biotinylated probe aFST – biochemical, small-molecule microarray, fluorescence 635/667, stem cell growth factor project, primary screen (AID 1086); details: higher = more signal;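 also: score merges 667 nm fluorescence with signal-to-noise of each printed compound spot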
# [10] = binders of probe aHhip on microarray, primary screen, stem cell growth factor project, biochemical, small-molecule microarray, fluorescence 635/667 (AID 1087); details: higher = more signal;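 also: score merges spot fluorescence at 667nm with spot signal to noise ratio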
# [11] = tested on: PRMT1 (protein arginine N-methyltransferase 1); assay: small molecules binding arginine methyltransferase PRMT1 – biochemical, small-molecule microarray, 635 nm fluorescence, primary screen (AID 1088); details: higher = more signal;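 also: binding of Prmt1 protein to compounds spotted on small-molecule microarray slides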
# [12] = growth effects on S. cerevisiae YJM789 – YJM789 clinical isolate, OD600, 24 h, basal, primary screen (AID 1089); details: higher = more signal, called active from +8 up or from −8 down;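 also: growth of clinical yeast isolate S. cerevisiae YJM 789 seeded 1000 cells per well; test concentration not given here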
# [13] = S. pombe growth modifiers, basal conditions – strain 972, OD600, 24 h, no modulator, primary screen (AID 1090);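 also: basal condition with compound alone and no growth modifier present; test concentration not given here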; details: S. pombe 972 growth, higher = more signal, called active from +8 up or from −8 down
# [14] = budding yeast growth modifiers under rapamycin – strain BY4716, OD600, 96 h, primary screen (AID 1091); also: test concentration not given here; details: S. cerevisiae BY4716 + rapamycin, higher = more signal, called active from +8 up or from −8 down
# [15] = molecular target: Torsin-1A-interacting protein 2 (Homo sapiens) (UniProt Q8NFQ8); assay: small molecules binding lysate-expressed LULL1 – cell lysate, human LULL1 lysate, 635/667 nm fluorescence, primary screen (AID 1092); details: small-molecule microarray, hLULL1 lysate binding, 635 nm fluorescence; higher = more signal;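 also: probe is lysate of COS7 cells overexpressing human LULL1; score merges per-feature 667 nm fluorescence with signal-to-noise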
# Torsin-1A-interacting protein 2 (Homo sapiens), sequence (Q8NFQ8 whole entry, looked up): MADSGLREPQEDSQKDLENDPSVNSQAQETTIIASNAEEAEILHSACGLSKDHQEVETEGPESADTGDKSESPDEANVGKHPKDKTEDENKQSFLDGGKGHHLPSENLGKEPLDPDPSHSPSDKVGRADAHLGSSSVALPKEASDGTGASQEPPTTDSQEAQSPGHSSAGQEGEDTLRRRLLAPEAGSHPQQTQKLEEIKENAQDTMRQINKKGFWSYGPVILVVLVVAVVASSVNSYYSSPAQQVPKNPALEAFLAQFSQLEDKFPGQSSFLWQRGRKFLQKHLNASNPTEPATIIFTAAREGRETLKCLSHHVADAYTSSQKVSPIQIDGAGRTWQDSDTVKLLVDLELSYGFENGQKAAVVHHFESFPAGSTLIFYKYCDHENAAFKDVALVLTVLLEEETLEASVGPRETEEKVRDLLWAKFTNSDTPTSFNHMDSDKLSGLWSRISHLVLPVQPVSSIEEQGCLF
# [16] = optical density change of DRC41 E. coli – strain DRC41, OD650, 24 h, E. coli filamentation project, primary screen (AID 1093);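 also: MC1000 strain lacking acrAB efflux and sulA so SOS filamentation is blocked; test concentration not given here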; details: E. coli DRC41 growth, higher = more signal, called active from +8 up or from −8 down
# [17] = probe aLefty2 binding to arrayed compounds – biochemical, biotinylated probe, 635/667 nm fluorescence, primary screen (AID 1094); details: small-molecule microarray, higher = more signal;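 also: score merges spot fluorescence near 667 nm with spot signal-to-noise ratio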
# [18] = tested on: Noggin (protein binding on small-molecule microarray); assay: small molecules binding Noggin protein – biochemical, 635/667 nm fluorescence, primary screen (AID 1095); details: 635 nm fluorescence, higher = more signal;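 also: score merges 667 nm feature fluorescence with signal to noise over triplicate slides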
# [19] = molecular target: Neurogenic locus notch homolog protein 3 (Homo sapiens) (UniProt Q9UM47); assay: small molecules binding NOTCH3 protein – biochemical, 635/667 nm fluorescence, primary screen (AID 1096); details: small-molecule microarray, 635 nm fluorescence, higher = more signal
# Neurogenic locus notch homolog protein 3 (Homo sapiens), sequence (Q9UM47 whole entry, looked up): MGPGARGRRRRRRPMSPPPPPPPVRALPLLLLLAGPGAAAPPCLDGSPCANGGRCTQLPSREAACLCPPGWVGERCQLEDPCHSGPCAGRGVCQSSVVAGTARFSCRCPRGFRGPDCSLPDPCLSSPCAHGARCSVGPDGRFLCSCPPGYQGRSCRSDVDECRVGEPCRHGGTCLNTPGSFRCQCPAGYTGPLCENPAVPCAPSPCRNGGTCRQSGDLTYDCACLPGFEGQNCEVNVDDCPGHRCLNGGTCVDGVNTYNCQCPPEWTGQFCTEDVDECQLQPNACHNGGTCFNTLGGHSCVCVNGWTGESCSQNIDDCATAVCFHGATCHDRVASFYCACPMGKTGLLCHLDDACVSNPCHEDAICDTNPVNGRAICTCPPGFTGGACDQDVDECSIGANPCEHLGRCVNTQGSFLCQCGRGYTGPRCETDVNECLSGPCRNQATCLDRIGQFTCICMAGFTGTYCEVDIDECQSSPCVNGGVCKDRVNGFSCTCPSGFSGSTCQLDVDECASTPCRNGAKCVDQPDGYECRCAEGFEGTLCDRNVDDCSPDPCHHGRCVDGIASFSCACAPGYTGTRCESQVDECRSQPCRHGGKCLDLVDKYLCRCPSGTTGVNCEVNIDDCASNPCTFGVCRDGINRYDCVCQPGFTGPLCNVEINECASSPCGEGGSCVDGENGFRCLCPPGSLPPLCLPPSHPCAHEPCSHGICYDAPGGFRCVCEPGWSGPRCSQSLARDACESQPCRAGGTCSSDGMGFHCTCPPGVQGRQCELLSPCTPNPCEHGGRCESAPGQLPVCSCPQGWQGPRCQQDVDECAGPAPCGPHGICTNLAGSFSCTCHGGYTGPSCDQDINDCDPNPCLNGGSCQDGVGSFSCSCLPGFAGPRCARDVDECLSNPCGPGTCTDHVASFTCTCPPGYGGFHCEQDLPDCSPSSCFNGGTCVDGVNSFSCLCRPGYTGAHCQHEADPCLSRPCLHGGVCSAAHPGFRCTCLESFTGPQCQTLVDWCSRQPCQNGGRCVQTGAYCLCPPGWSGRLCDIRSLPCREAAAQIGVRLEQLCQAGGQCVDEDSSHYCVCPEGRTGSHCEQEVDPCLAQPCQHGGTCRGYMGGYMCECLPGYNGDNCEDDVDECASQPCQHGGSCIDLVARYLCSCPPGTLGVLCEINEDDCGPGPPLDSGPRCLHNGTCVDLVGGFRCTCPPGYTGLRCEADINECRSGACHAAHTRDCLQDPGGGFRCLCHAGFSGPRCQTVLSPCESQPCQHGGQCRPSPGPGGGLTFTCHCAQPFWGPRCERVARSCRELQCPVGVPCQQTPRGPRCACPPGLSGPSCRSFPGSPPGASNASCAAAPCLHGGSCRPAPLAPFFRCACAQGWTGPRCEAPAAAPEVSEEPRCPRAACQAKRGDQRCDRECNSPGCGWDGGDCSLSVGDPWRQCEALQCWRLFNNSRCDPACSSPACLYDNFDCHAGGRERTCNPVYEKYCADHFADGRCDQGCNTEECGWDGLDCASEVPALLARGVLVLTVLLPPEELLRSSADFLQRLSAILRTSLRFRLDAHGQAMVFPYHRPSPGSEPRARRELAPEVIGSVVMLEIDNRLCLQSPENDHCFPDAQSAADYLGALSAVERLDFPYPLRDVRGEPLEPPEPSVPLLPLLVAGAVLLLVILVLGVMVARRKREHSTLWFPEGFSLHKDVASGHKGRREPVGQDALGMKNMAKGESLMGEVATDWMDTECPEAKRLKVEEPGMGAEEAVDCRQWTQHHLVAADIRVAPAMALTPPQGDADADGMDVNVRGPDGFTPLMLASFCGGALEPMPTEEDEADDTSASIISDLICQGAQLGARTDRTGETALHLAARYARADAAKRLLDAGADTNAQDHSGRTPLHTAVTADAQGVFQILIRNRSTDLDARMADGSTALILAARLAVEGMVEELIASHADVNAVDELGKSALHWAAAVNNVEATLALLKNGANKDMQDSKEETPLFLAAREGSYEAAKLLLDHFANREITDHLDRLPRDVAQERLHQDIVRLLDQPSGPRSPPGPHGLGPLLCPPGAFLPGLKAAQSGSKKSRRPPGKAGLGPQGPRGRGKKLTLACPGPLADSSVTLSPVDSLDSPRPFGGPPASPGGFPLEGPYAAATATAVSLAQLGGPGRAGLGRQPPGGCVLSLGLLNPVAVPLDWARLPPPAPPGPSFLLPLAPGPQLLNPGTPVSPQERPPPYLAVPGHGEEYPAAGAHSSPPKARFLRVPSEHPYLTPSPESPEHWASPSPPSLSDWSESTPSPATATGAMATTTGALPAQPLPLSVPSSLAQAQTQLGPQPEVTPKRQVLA
# [20] = probe aEGFR binding to arrayed compounds – biochemical, biotinylated probe, 635/667 nm fluorescence, primary screen (AID 1097); details: small-molecule microarray, higher = more signal;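 also: probe is a biotinylated anti-EGFR antibody binding compounds printed on slides; score combines fluorescence near 667 nm and signal to noise of each spot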
Compound,composite z-score [1],composite z-score [2],composite z-score [3],composite z-score [4],composite z-score [5],composite z-score [6],composite z-score [7],z-score [8],composite z-score [9],composite z-score [10],composite z-score [11],z-score [12],z-score [13],z-score [14],composite z-score [15],z-score [16],composite z-score [17],composite z-score [18],composite z-score [19],composite z-score [20]
CCCCC(CC)C(O)C1C=CC2C(=O)NC(=O)C2N1Nc1ccccn1 (stereo not given),-0.252,-0.14,-0.0005,0.207,1.41,1.38,0.879,1.54 (inactive),0.245,0.204,1.34,0.601 (inactive),0.764 (inactive),0.722 (inactive),2.74,-0.828 (inactive),-0.11,0.0732,1.1,-0.119
O=C1O[C@H](c2ccccc2)[C@H](c2ccccc2)N2[C@H]1[C@@H](C(=O)N1CCCCCCC1)[C@]1(C(=O)Nc3ccc(C#CCCO)cc31)[C@H]2c1ccc(OCCO)cc1,3.51,2.79,0.972,1.49,1.76,2.84,1.35,-0.409 (inactive),3.33,2.53,1.56,1.55 (inactive),-0.0863 (inactive),3.73 (inactive),5.06,0.669 (inactive),1.6,2.36,1.01,1.28
COC(=O)[C@]1(Cc2ccccc2CN=[N+]=[N-])N=C(c2ccc(OCCCO)cc2)O[C@@H]1c1ccccc1CN=[N+]=[N-],0.409,-0.119,-0.087,0.013,-0.443,0.726,1.28,-0.904 (inactive),-0.117,-0.0994,0.921,-0.456 (inactive),-1.09 (inactive),33.5 (active),2,2.08 (inactive),0.111,0.435,-0.253,-0.0828
COCCOC(=O)N1C(=O)[C@@]2(c3cc(C#CC4(O)CCCCCC4)ccc31)[C@H](C(=O)N1CCc3cc(OC)c(OC)cc3C1)[C@H]1C(=O)O[C@H](c3ccccc3)[C@H](c3ccccc3)N1[C@@H]2c1ccccc1OCCO,-0.0526,1.46,0.119,0.665,1.15,0.491,1.22,-0.165 (inactive),1.08,0.623,1.54,2.29 (inactive),1.05 (inactive),3.98 (inactive),1.39,1.36 (inactive),0.226,1.29,1.06,0.295
CCN(CC)c1ccc(N2CC=CC34O[C@@H]5/C=C\CCCOC(=O)C5[C@H]3C(=O)N(CCCCCCO)[C@@H]4C2=O)cc1 (stereo not given in full),0.272,-0.305,-0.119,-0.964,-0.946,1.63,0.709,-0.489 (inactive),-0.958,-0.271,0.529,-2.29 (inactive),-0.737 (inactive),-0.64 (inactive),3.35,1.27 (inactive),-0.162,-0.885,-0.122,-0.197
COc1ccc(C#Cc2ccc3c(c2)[C@]2(C(=O)N3)[C@H](C(N)=O)[C@H]3C(=O)O[C@H](c4ccccc4)[C@H](c4ccccc4)N3[C@@H]2c2ccc(O)cc2)cc1,-0.302,1.1,-0.0183,0.665,0.477,1.57,1.38,-0.891 (inactive),0.722,-0.0581,1.56,1.47 (inactive),0.107 (inactive),2.28 (inactive),2.94,-0.103 (inactive),-0.0258,0.176,0.664,0.391
C=C(/C(=C/C[C@@H](OC(=O)c1ccncc1)c1cccc(OCCO)c1)c1cc(C(=O)OC)ccc1OC)C(C)C,-0.295,0.679,-0.0549,0.579,0.868,0.826,0.981,-1.61 (inactive),0.351,-0.0994,1.33,-0.117 (inactive),-1.22 (inactive),-0.35 (inactive),1.54,1.03 (inactive),0.0233,0.548,0.93,-0.0476
O=C(N1CCOCC1)[C@@]1(CCS(=O)(=O)c2ccccc2)COC(c2ccc(OCCCO)cc2)=N1,0.229,0.281,-0.0348,0.797,-0.194,0.929,0.942,-1.85 (inactive),0.54,0.041,0.988,0.0962 (inactive),0.365 (inactive),-0.408 (inactive),3.18,1.01 (inactive),-0.139,0.0307,0.0961,-0.174
COc1ccccc1CN1C(=O)c2ccccc2[C@@H](C(=O)NCC(C)C)[C@@H]1c1ccc(CO)cc1,0.482,-0.117,0.0342,-0.0779,1.07,0.869,0.7,-1.97 (inactive),0.0346,-0.0994,-0.106,0.444 (inactive),-0.288 (inactive),0.125 (inactive),2.18,0.0616 (inactive),-0.0042,-0.081,-0.222,-0.0398
COc1ccc([Si](C)(C)[C@@H]2[C@@H](CCO)O[C@]3(C(=O)N(Cc4cccc(N5C(=O)COc6ccccc65)c4)c4ccccc43)[C@H]2C)cc1,0.0857,-0.183,-0.072,0.492,0.0822,1.18,0.818,-1.22 (inactive),-0.287,-0.164,0.896,3.01 (inactive),1.09 (inactive),36.8 (active),1.61,0.685 (inactive),-0.124,-0.142,0.528,-0.0864
